Experiment [1] can be described thus: AP1 Signaling Pathway (AID 357). Also: % is scaled to controls: 0 for no effect and ±100 for the full control effect. As to conditions: ME-180 AP-1-bla reporter, EGF-induced, beta-lactamase ratio, 5 h; at 7.69 µM (top of the series) unless noted. In short, it runs like this: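 AP-1-bla ME-180 cells with beta-lactamase reporter under AP-1 response element, stimulated with EC50 EGF; compounds titrated, 5 hours at 37 degrees Celsius. CCF4 read at 460/530 nm ratio; positive and negative modulators judged by AC50.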

Experiment [2] has as its target Cytochrome P450 1A2 (Homo sapiens) (UniProt P05177). Kind of experiment: p450-cyp1a2 (AID 410; calls by dose curve; also: potency is read from the fitted curve at half-maximal effect;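 as to activity change, negative = inhibition: -100% = full effect of reference inhibitor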). In short, it runs like this:
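Inhibition was calculated relative to 57 uM furafylline (full inhibition). The reaction used human CYP1A2 at 20nM with Luciferin-ME at its Km, 100uM, driven by an NADPH-regenerating system for 60 min at room temperature.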

Experiment [3] can be described thus: NFAT Signaling Pathway (AID 444).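 Also: carbachol stimulus at about its EC50 of 1 µM final; % is scaled to controls: 0 for no effect and ±100 for the full control effect.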 The note with it: Jurkat NFAT-bla M1, carbachol, beta-lactamase ratio, 5 h; at 7.69 µM (top of the series) unless noted. In short, it runs like this:
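Read-out: CCF4 FRET ratio (460 nm/530 nm) after 1 h RT dye loading, used for %activity and AC50 from titration series. Cells: Jurkat NFAT-β-lactamase/M1 line, treated with compound plus 1 uM carbachol for 5 h, 37 °C.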

The nature of experiment [4]: Stat Signaling Pathway (AID 446).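 Also: ME-180 cervical cancer cells given 40 pM IL-6 alongside compound; SIE-controlled beta-lactamase reporter measured as 460/530 nm FRET emission ratio; % is scaled to controls: 0 for no effect and ±100 for the full control effect.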 The note with it: ME-180 SIE beta-lactamase reporter, IL-6 stimulated, 5 h; at 7.69 µM (top of the series) unless noted. The procedure, abridged: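 ME-180 SIE-bla cells; overnight plating; cpd + IL-6 40 pM, 5 h, 37 C; LiveBLAzer 2.5 h RT; 460/530 nm emission ratio. Normalized to 300 pM IL-6 and 125 nM JAK inhibitor controls.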
For experiment [5], the target named is Glucocorticoid receptor (Homo sapiens) (UniProt P04150). The experiment can be described thus: GR-GFP Redistribution (AID 450;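 active = compounds whose dose series gives a full or clear partial fitted curve of increased nuclear translocation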; also: potency is read from the fitted curve at half-maximal effect). As to conditions: U2OS GR-GFP nuclear translocation, laser cytometry, 2 h.
Glucocorticoid receptor (Homo sapiens), sequence (P04150 whole entry, looked up, the tested form may be a part): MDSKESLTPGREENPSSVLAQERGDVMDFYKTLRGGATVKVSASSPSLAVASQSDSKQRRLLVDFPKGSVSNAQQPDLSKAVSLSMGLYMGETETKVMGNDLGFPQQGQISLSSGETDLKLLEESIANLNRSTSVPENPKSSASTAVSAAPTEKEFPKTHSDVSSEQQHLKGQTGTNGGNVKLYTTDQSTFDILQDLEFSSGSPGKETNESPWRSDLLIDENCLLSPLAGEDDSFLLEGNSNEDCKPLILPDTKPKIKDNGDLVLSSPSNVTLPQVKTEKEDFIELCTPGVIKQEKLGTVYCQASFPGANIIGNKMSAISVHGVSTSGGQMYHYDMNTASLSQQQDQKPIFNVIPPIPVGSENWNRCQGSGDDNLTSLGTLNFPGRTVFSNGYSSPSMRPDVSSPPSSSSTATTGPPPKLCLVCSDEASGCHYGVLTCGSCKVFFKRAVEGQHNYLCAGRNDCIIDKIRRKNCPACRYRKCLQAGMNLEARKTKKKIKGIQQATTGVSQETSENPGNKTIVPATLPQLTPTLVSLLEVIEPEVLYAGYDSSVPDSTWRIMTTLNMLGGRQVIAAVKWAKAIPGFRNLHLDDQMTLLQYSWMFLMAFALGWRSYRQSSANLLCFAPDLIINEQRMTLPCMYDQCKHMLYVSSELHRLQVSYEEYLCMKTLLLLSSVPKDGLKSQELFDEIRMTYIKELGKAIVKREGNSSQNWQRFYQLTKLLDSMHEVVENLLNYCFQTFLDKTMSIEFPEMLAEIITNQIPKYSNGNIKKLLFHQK
Experiment [6] shares this target. The experiment can be described thus: GR-EFC Redistribution (AID 451; calls by dose curve; also: potency is read from the fitted curve at half-maximal effect). As to conditions: CHO-K1 GR-EFC translocation, beta-gal luminescence, 2 h. The procedure, abridged: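 Translocation of GR-ED fusion to nuclear EA restores b-gal, read by luminescence after 1 h room-temperature detection. Engineered CHO-K1 biosensor cells, 1,000/well, exposed 2 h at 37 C to titrations up to 46 uM final.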

In experiment [7] the target is Mitogen-activated protein kinase 10 (Mus musculus) (UniProt Q61831). Kind of experiment: JNK3 AlphaScreen Assay (AID 530).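 Also: kinase came from lysate of stimulated human HepG2 cells; signal reports phosphorylation of biotinylated GST-cJun 1-79 at Ser73 with 10 µM ATP; % is scaled to controls: 0 for no effect and ±100 for the full control effect.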 In short, it runs like this: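 Room-temperature AlphaScreen kinase assay; pre-activated HepG2 lysate as JNK3 source, biotin-GST-cJun(1-79) substrate, 10 uM ATP, compound 15 min preincubation.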
Experiment [8] addresses 3',5'-cyclic-AMP phosphodiesterase 4B (Homo sapiens) (UniProt Q07343). The experiment can be described thus: qHTS Assay for Inhibitors of PDE-IV (AID 607; active = well fitted activation curve with a large enough effect in the main read-out, with a control signal flat, not every such curve was filed as active; also: % of control where 0% means no effect). The procedure, abridged: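 ACTOne HEK293 cells carry a modified cAMP-gated CNG channel and express endogenous PDE4; plated 1000 cells/well, compounds up to 22.9 uM final. Membrane-potential dye fluorescence (ex 535/em 590) was read; parental cells received 10 uM forskolin + 100 uM RO 20-1724.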

The target of experiment [9] is Cytochrome P450 3A4 (Homo sapiens) (UniProt P08684). Kind of experiment: qHTS Assay for Inhibitors and Substrates of Cytochrome P450 3A4 (AID 884; active = well fitted curve in the direction sought with a large enough effect; an effect the other way counts as inactive or inconclusive; also: potency is read from the fitted curve at half-maximal effect; nearly all actives have a fitted effect of over 50% in size). In short, it runs like this:
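20 nM human CYP3A4 with 25 uM Luciferin-PPXE (at KM) in 200 mM KPO4, preincubated 10 min with compound; NADPH regeneration started a 60 min RT reaction. Luciferin detected by luminescence, normalized to 57 uM ketoconazole as full inhibition.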

For experiment [10] the target is unchanged. The experiment can be described thus: qHTS Assay for Activators of Cytochrome P450 3A4 (AID 885; active = well fitted curve in the direction sought with a large enough effect; an effect the other way counts as inactive or inconclusive; also: nearly all actives have a fitted effect of over 65% in size). In short, it runs like this: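 20nM CYP3A4 + 25uM Luciferin-PPXE (=KM), 200mM KPO4; cpd 10 min RT; NADPH regen, 60 min RT; stop w/ detection buffer, 20 min; luminescence. Normalized to 57 uM ketoconazole.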
Experiment [11] in a line: qHTS Assay for Lipid Storage Modulators (AID 1519; calls by dose curve). As to conditions: Drosophila S3 cells, BODIPY lipid droplet/cell ratio, laser cytometry, cells loaded with oleic acid; for activity change, negative = inhibition: at 57.5 µM (top of the series). The procedure, abridged: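 Cells seeded at 5,000 per well were treated with compounds over a concentration series and loaded with oleic acid (400 uM, as added). Lipid droplet fluorescence (488 nm excitation, 500-530 nm channel) was read by laser-scanning cytometry and normalized to 20 uM Triacsin C.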

The nature of experiment [12]: Primary qHTS for small molecule stabilizers of the endoplasmic reticulum resident proteome: Secreted ER Calcium Modulated Protein (SERCaMP) assay (AID 1508630; active = well fitted curve in the direction sought with a large enough effect; an effect the other way counts as inactive or inconclusive; also: % is scaled to controls: 0 for no effect and ±100 for the full control effect). The procedure, abridged: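 GLuc-SERCaMP-expressing SH-SY5Y cells, pretreated 16 h with compound, are challenged with thapsigargin to empty ER calcium stores; after 4 h, coelenterazine is added directly to the medium and luminescence is imaged.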

The target of experiment [13] is Ubiquitin carboxyl-terminal hydrolase 1 (Homo sapiens) (UniProt O94782). The experiment can be described thus: Inhibitors of USP1/UAF1: Pilot qHTS (AID 504865; active = well fitted curve in the direction sought with a large enough effect; an effect the other way counts as inactive or inconclusive;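 also: rhodamine fluorescence freed from ubiquitin-rhodamine substrate followed over time; top concentration of the series differs between compounds; % is scaled to controls: 0 for no effect and ±100 for the full control effect; nearly all actives have a fitted effect of over 35% in size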). The procedure, abridged:
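USP1/UAF1 complex at 1 nM preincubated 15 min at room temperature with compound, then Ub-Rho substrate added at 150 nM final. Fluorescence (480/540 nm) read kinetically in 50 mM HEPES pH 7.8, 0.5 mM EDTA, 1 mM TCEP, 0.1 mg/ml BSA, 0.01% Tween-20.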

[14] abbreviates: measured here: cell count channel max response.
Where [15] appears, read: measured here: lipid channel max response.

Records with an inconclusive call do not appear. Calls of active or inactive are those of the source. Unless noted, calls follow the shape of the dose curve; as a rule, active = well fitted curve in either direction with a large enough effect (not every such curve was filed as active); inconclusive = small, poorly fitted or top-dose-only effect, or another doubt; inactive = flat fitted curve, though single readings scatter.

Results on seven compounds are retold here after PubChem BioAssay (NCATS).

3',5'-cyclic-AMP phosphodiesterase 4B (Homo sapiens), sequence (Q07343 whole entry, looked up): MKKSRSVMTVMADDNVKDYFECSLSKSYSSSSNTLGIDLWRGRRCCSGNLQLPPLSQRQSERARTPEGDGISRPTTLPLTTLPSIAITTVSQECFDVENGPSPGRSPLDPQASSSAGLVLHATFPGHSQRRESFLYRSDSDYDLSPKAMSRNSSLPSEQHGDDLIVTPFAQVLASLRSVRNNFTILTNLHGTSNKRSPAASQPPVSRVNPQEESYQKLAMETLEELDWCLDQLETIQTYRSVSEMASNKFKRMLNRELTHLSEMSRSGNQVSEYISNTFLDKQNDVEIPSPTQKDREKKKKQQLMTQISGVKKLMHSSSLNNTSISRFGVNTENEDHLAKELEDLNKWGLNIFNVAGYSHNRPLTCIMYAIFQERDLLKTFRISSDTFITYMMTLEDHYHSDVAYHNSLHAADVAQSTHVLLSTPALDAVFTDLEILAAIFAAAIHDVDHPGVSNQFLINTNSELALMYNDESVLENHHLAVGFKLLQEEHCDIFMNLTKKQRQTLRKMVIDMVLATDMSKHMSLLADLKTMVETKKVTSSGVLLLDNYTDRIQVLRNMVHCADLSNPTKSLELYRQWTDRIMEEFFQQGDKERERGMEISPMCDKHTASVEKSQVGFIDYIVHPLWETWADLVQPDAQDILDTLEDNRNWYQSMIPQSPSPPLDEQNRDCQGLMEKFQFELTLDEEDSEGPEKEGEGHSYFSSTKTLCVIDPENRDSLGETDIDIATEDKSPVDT
Cytochrome P450 1A2 (Homo sapiens), sequence (P05177 whole entry, looked up): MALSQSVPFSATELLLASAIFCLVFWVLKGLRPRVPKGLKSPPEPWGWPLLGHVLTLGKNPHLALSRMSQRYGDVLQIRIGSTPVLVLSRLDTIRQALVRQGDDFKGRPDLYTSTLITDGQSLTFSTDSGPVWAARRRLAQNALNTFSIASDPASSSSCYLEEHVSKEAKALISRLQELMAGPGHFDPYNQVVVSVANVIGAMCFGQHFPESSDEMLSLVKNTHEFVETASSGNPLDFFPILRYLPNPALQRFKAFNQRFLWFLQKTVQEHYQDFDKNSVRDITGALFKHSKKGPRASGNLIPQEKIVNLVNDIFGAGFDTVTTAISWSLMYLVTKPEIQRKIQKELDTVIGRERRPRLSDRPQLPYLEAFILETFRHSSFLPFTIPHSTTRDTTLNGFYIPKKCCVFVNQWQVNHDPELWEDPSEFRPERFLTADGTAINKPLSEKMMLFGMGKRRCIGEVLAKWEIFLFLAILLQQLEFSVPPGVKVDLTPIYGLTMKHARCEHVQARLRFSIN
Cytochrome P450 3A4 (Homo sapiens), sequence (P08684 whole entry, looked up): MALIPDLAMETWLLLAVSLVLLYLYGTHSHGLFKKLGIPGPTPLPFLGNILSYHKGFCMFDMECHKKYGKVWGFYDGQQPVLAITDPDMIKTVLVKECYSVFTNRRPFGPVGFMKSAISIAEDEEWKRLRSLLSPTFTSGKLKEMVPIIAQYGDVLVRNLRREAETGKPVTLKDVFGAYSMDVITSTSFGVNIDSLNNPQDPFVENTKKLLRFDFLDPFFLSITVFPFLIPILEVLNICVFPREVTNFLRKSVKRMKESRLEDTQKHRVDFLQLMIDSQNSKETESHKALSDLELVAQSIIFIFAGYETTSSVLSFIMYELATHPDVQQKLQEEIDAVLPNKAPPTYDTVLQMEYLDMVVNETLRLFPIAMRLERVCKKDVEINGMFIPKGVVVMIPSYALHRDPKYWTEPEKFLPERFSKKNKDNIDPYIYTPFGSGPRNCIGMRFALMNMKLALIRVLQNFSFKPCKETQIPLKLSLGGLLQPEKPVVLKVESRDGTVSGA
Ubiquitin carboxyl-terminal hydrolase 1 (Homo sapiens), sequence (O94782 whole entry, looked up): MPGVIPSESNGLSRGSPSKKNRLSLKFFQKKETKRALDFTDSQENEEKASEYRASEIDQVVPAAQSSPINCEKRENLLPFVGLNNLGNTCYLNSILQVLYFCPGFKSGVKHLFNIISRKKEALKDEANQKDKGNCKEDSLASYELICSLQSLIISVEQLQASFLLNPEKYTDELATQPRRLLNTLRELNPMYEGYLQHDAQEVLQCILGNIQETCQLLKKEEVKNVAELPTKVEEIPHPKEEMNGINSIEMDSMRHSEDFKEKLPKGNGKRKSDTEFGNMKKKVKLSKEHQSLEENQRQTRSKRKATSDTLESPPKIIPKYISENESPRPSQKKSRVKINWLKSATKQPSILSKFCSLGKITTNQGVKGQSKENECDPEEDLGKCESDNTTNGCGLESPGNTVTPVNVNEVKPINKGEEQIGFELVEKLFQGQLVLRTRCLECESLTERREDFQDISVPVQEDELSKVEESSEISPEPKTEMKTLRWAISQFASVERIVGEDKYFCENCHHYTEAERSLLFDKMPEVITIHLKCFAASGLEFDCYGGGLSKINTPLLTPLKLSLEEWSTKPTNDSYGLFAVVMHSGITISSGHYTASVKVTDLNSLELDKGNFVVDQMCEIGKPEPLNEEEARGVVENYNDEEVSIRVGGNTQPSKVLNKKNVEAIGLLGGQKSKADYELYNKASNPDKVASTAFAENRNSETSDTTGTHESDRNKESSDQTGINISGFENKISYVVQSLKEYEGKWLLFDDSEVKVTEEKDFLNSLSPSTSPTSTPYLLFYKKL

In the case of `Cc1noc(C)c1-c1nc(N2CCOCC2)c2ccccc2n1`, the activity change, negative = inhibition in experiment [1] is -9.5% (inactive); in experiment [3] it was 16.1% (inactive); in experiment [11], 2.85% (inactive). The Potency is 0.316 µM (active) in experiment [2], > 46 µM (inactive) in [5], > 46 µM (inactive) in experiment [6] and 6.31 µM (active) in experiment [9]. Further, the activity, negative = inhibition in experiment [4] was 19.8% (inactive). For the same compound, the Potency entry in experiment [7], in experiment [8] and in experiment [10] was “inactive” in each case. The figures for the max response in experiment [11] (setting [14]) and in experiment [11] (setting [15]) were 6.88% and 9.54%, respectively. Moreover, in [12], the outcome was inactive.

Regarding `O=C(c1ccncc1)N1CCC2(CC1)CCN(c1ccncc1)CC2`, the activity change, negative = inhibition in experiment [1] was -16.4% (inactive); in experiment [11], 1.78% (inactive). Further, the activity, negative = inhibition in [4] is 5.08% (inactive). The Potency in experiment [6] was > 46 µM (inactive). For the same compound, the Potency result in [7] and in experiment [8] was “inactive” in each case. Moreover, the values for the max response in experiment [11] (setting [14]) and in [11] (setting [15]) were -11.6% and -7.91%, respectively. For the same compound, the outcome in experiment [12] was inactive.

Take `CC(=O)NCCNc1nc(-c2ccc(N(C)C)cc2)nc2ccccc12`: the activity change, negative = inhibition in experiment [1] is 7.41% (inactive); in experiment [3], -28.2% (inactive); in experiment [11], 9.02% (inactive). For the same compound, the Potency is 3.16 µM (active) in [2], > 46 µM (inactive) in experiment [5] and > 46 µM (inactive) in [6]. For the same compound, the Potency result in [7], in [8], in experiment [10] and in experiment [13] was “inactive” each time. Besides, the results for the max response in experiment [11] (setting [14]) and in experiment [11] (setting [15]) were 13% and 24.4%, respectively. Further, the outcome in experiment [12] was inactive.

Turning to `O=C(c1csnn1)N1CCC2(CCN(Cc3ccccc3)CC2)CC1`, the activity change, negative = inhibition in experiment [1] was 13.9% (inactive); in experiment [11] it was -4.6% (inactive). The Potency entry in experiment [2], in experiment [7] and in experiment [8] was “inactive” throughout. Moreover, the activity, negative = inhibition in experiment [4] is -0.255% (inactive). Also, the Potency in [6] was > 46 µM (inactive). In addition, the figures for the max response in [11] (setting [14]) and in experiment [11] (setting [15]) were 4.52% and 1.17%, respectively. Moreover, the outcome in [12] was inactive.

Regarding `O=C(c1ccncc1)N1CCC[C@@]2(CCN(Cc3ccncc3)C2)C1`, the activity change, negative = inhibition was 14.5% (inactive) in [1], 3.82% (inactive) in [3] and 4.83% (inactive) in experiment [11]. Moreover, in experiment [4], the activity, negative = inhibition was -6.44% (inactive). For the same compound, in [6], the Potency was > 46 µM (inactive). Moreover, the Potency entry in experiment [7] and in experiment [8] was “inactive” each time. Further, the results for the max response in experiment [11] (setting [14]) and in experiment [11] (setting [15]) were 4.05% and 12.8%, respectively. In addition, the result in experiment [12] was inactive.

For `COc1ccc(NC(=O)N2CC3(CCN(C(=O)c4csnn4)CC3)C2)cc1`, the activity change, negative = inhibition in experiment [1] is 20.6% (inactive); in [3], 16.7% (inactive); in [11], 6.22% (inactive). Moreover, the Potency result in experiment [2], in [7] and in experiment [8] was “inactive” throughout. Further, the activity, negative = inhibition in experiment [4] was -2.12% (inactive). Further, the Potency in experiment [6] was > 46 µM (inactive). For the same compound, the max response was determined as 7.84% in [11] (setting [14]) and 18.1% in experiment [11] (setting [15]). In addition, in experiment [12], the outcome was inactive.

For the compound `CN(C)c1ccc(-c2nc(N(C)C)c3ccccc3n2)cc1`, the values for the activity change, negative = inhibition in [1], in experiment [3] and in [11] were 3.53% (inactive), -21.8% (inactive) and -3.41% (inactive), respectively. For the same compound, the Potency in experiment [2] was 0.251 µM (active); in experiment [5], > 46 µM (inactive); in experiment [6] it was > 46 µM (inactive). Further, the Potency result in experiment [7], in experiment [8], in [10] and in experiment [13] was “inactive” in each case. In addition, the max response in experiment [11] (setting [14]) is 2.51%; in experiment [11] (setting [15]), -1.1%. In addition, the result in [12] was inactive.
